A structure can be active in one record and inactive in another. The source made the active and inactive calls. How the source made its calls: active means hit-call score of the fitted dose curve at least 0.9, where 1 is the maximum; inactive means score below 0.9.

Our source for the outcome and AC50 values is PubChem BioAssay (EPA / NIEHS).

Read-out in one experiment: not listed separately
Briefly: BSK_LPS_SRB: Viability Assessment in the BioMAP Diversity Plus: LPS Assay (AID 2283079).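 Further: total protein by sulforhodamine B absorbance as a cytotoxicity measure; measured one day after compound addition; fitted in both directions against DMSO so loss or gain of signal counts.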 The conditions noted are these: primary human HUVEC with PBMC. A digest of the protocol:
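Overt cytotoxicity was gauged by sulforhodamine B total-protein staining in a primary human vascular endothelial and mononuclear cell co-culture 24 h post-dosing. Activity was fitted in both directions relative to DMSO.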
Consider `CCCCCCCCCCCCc1cccc(S(=O)(=O)O)c1`, for which the outcome was inactive.
Turning to `CC(C)N(C(=O)CCl)c1ccccc1`, the AC50 (as a rule, the concentration giving half of the maximal activity seen) was 20 µM (active).
For the compound `CN(C)C(=S)S`, the result was inactive.
For the compound `Oc1c(Br)cc(Br)cc1Br`, the result was inactive.
The same measure, in the same setting: in the case of `C[C@]12CC[C@@H](O)C[C@@H]1CC[C@@H]1[C@@H]2CC[C@]2(C)C(=O)CC[C@@H]12` it was “inactive”; in that of `O=C(O)COc1cc(Cl)c(Cl)cc1Cl`, “inactive”; in that of `Cc1ccc(OP(=O)(Oc2ccc(C)cc2C)Oc2ccc(C)cc2C)c(C)c1`, “inactive”.
Turning to `C=CC(Cl)CCl` (stereo not given), the outcome was inactive.
On to `[Cl][Sn]([c]1ccccc1)([c]1ccccc1)[c]1ccccc1`, for which the half-maximal activity concentration (AC50) is 1.08 µM (active).
Consider `COc1ccccc1N`, for which the result was inactive.
For `Cc1cccc(OP(=O)(Oc2cccc(C)c2)Oc2cccc(C)c2)c1`, the outcome was inactive.
Consider `N#Cc1cccnc1`, for which the outcome was inactive.
`OC(Cc1ccccc1Cl)(Cn1[nH]cnc1=S)C1(Cl)CC1` (stereo not given): the result was inactive.
Consider `CC1(C)[C@H](C(=O)O[C@H](C#N)c2cccc(Oc3ccccc3)c2)[C@@H]1/C=C(\Cl)C(F)(F)F`, for which the outcome was inactive.
Regarding `CCCCCCCCCCCCN(C)C`, the result was inactive.
Same read-out and setting: in the case of `OCCCCO` it was “inactive”.
Consider `Nc1ccc(N)cc1`, for which the outcome was inactive.
Consider `COCC(=O)N(c1c(C)cccc1C)[C@H](C)C(=O)OC`, for which the result was inactive.
Take `CCOP(=S)(OCC)OP(=S)(OCC)OCC`: the result was inactive.
Turning to `Clc1cccc(Cl)c1`, the outcome was inactive.
Consider `OC(Cc1ccccc1Cl)(Cn1cncn1)C1(Cl)CC1` (stereo not given), for which the outcome was inactive.
Turning to `Clc1cccc(Cl)c1Cl`, the outcome was inactive.
For `NC(=O)CCl`, the outcome was inactive.
`O=C(N[C@H]1CN2CCC1CC2)c1ccc2c(c1)OCCO2`: the result was inactive.
For the compound `c1ccc(-c2cccc(-c3ccccc3)c2)cc1`, the AC50 was 23.9 µM (active).
As for `Cc1c([N+](=O)[O-])c(C)c([N+](=O)[O-])c(C(C)(C)C)c1[N+](=O)[O-]`, the outcome was inactive.
As for `CCCCN(CCCC)C(=S)[S-].CCCCN(CCCC)C(=S)[S-].[Ni+2]`, the outcome was inactive.
In the case of `O=C(CCl)NCO`, the result was inactive.
As to `Cc1cc(Cl)ccc1N`, the outcome was inactive.
Turning to `Oc1cc(Cl)c(Cl)cc1Cl`, the AC50 is 25.7 µM (active).
For `CCOC(=O)CCN(SN(C)C(=O)Oc1cccc2c1OC(C)(C)C2)C(C)C`, the outcome was inactive.
Still for that read-out and setting: in the case of `CCCCOC(=O)COC(=O)c1ccccc1C(=O)OCCCC` it was “inactive”.
As to `N#CCCC(Br)(C#N)CBr` (stereo not given), the concentration at half-maximal activity (AC50) was 20 µM (active).

Read-out in another experiment: Interleukin-1 alpha (IL1a), IL1A (gene 3552)
The experiment is described as follows: BSK_LPS_IL1a: BioMAP Diversity Plus: LPS Assay for Interleukin-1 alpha (IL1a) Biomarker Activity (AID 2283080). The conditions noted are these: primary human HUVEC with PBMC; actives raise or lower the signal. A digest of the protocol: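 Measured: IL-1 alpha via ELISA at 24 h in LPS-activated human umbilical vein endothelium–PBMC co-culture. Baseline: DMSO, bidirectional fitting.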
Consider `CCCCCCCCCCCCc1cccc(S(=O)(=O)O)c1`, for which the result was inactive.
`CC(C)N(C(=O)CCl)c1ccccc1`: the AC50 was 5.56 µM (active).
On to `CN(C)C(=S)S`, for which the result was inactive.
With `Oc1c(Br)cc(Br)cc1Br`, the result was inactive.
Regarding `C[C@]12CC[C@@H](O)C[C@@H]1CC[C@@H]1[C@@H]2CC[C@]2(C)C(=O)CC[C@@H]12`, the outcome was inactive.
Turning to `O=C(O)COc1cc(Cl)c(Cl)cc1Cl`, the result was inactive.
Regarding `Cc1ccc(OP(=O)(Oc2ccc(C)cc2C)Oc2ccc(C)cc2C)c(C)c1`, the AC50 is 5.81 µM (active).
As for `C=CC(Cl)CCl` (stereo not given), the result was inactive.
Consider `[Cl][Sn]([c]1ccccc1)([c]1ccccc1)[c]1ccccc1`, for which the AC50 was 0.154 µM (active).
As to `COc1ccccc1N`, the result was inactive.
Consider `Cc1cccc(OP(=O)(Oc2cccc(C)c2)Oc2cccc(C)c2)c1`, for which the outcome was inactive.
On the same count and under the same terms, for `N#Cc1cccnc1` the value was “inactive”.
As for `OC(Cc1ccccc1Cl)(Cn1[nH]cnc1=S)C1(Cl)CC1` (stereo not given), the result was inactive.
Turning to `CC1(C)[C@H](C(=O)O[C@H](C#N)c2cccc(Oc3ccccc3)c2)[C@@H]1/C=C(\Cl)C(F)(F)F`, the AC50 is 21.3 µM (active) and the result was inactive.
Consider `CCCCCCCCCCCCN(C)C`, for which the result was inactive.
Turning to `OCCCCO`, the outcome was inactive.
Consider `Nc1ccc(N)cc1`, for which the result was inactive.
For the compound `COCC(=O)N(c1c(C)cccc1C)[C@H](C)C(=O)OC`, the result was inactive.
In the case of `CCOP(=S)(OCC)OP(=S)(OCC)OCC`, the outcome was inactive.
With `Clc1cccc(Cl)c1`, the result was inactive.
`OC(Cc1ccccc1Cl)(Cn1cncn1)C1(Cl)CC1` (stereo not given): the result was inactive.
On to `Clc1cccc(Cl)c1Cl`, for which the outcome was inactive.
`NC(=O)CCl`: the outcome was inactive.
Consider `O=C(N[C@H]1CN2CCC1CC2)c1ccc2c(c1)OCCO2`, for which the result was inactive.
On to `c1ccc(-c2cccc(-c3ccccc3)c2)cc1`, for which the AC50 is 20 µM (active).
Still for that read-out and setting: for `Cc1c([N+](=O)[O-])c(C)c([N+](=O)[O-])c(C(C)(C)C)c1[N+](=O)[O-]` the value was 11.4 µM (active).
With `CCCCN(CCCC)C(=S)[S-].CCCCN(CCCC)C(=S)[S-].[Ni+2]`, the result was inactive.
As for `O=C(CCl)NCO`, the outcome was inactive.
As for `Cc1cc(Cl)ccc1N`, the outcome was inactive.
Consider `Oc1cc(Cl)c(Cl)cc1Cl`, for which the AC50 is 32.6 µM (active).
For the compound `CCOC(=O)CCN(SN(C)C(=O)Oc1cccc2c1OC(C)(C)C2)C(C)C`, the result was inactive.
Consider `CCCCOC(=O)COC(=O)c1ccccc1C(=O)OCCCC`, for which the result was inactive.
As for `N#CCCC(Br)(C#N)CBr` (stereo not given), the AC50 was 11.7 µM (active).

Read-out in another experiment: Monocyte Chemoattractant Protein-1 (MCP1), CCL2 (gene 6347)
Briefly: BSK_LPS_MCP1: BioMAP Diversity Plus: LPS Assay for Monocyte Chemoattractant Protein-1 (MCP1) Biomarker Activity (AID 2283081).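 On AC50: secreted MCP-1 protein quantified by ELISA in culture supernatant.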 The conditions noted are these: primary human HUVEC with PBMC; actives raise or lower the signal. The procedure, abridged:
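LPS-stimulated HUVEC/PBMC co-culture; chemical, 24 h; MCP-1 by ELISA; bidirectional fit vs DMSO; cytotoxicity via SRB (0.1% stain, 10% TCA fix, 560 nm) in parallel wells.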
On to `CCCCCCCCCCCCc1cccc(S(=O)(=O)O)c1`, for which the outcome was inactive.
As for `CC(C)N(C(=O)CCl)c1ccccc1`, the AC50 was 27.3 µM (active).
Consider `CN(C)C(=S)S`, for which the result was inactive.
For `Oc1c(Br)cc(Br)cc1Br`, the result was inactive.
Take `C[C@]12CC[C@@H](O)C[C@@H]1CC[C@@H]1[C@@H]2CC[C@]2(C)C(=O)CC[C@@H]12`: the result was inactive.
Consider `O=C(O)COc1cc(Cl)c(Cl)cc1Cl`, for which the result was inactive.
Take `Cc1ccc(OP(=O)(Oc2ccc(C)cc2C)Oc2ccc(C)cc2C)c(C)c1`: the AC50 was 20 µM (active).
In the case of `C=CC(Cl)CCl` (stereo not given), the outcome was inactive.
For the compound `[Cl][Sn]([c]1ccccc1)([c]1ccccc1)[c]1ccccc1`, the AC50 is 0.258 µM (active).
As to `COc1ccccc1N`, the outcome was inactive.
Take `Cc1cccc(OP(=O)(Oc2cccc(C)c2)Oc2cccc(C)c2)c1`: the result was inactive.
Same read-out and setting: in the case of `N#Cc1cccnc1` it was “inactive”.
Consider `OC(Cc1ccccc1Cl)(Cn1[nH]cnc1=S)C1(Cl)CC1` (stereo not given), for which the AC50 was 24.6 µM (active).
Take `CC1(C)[C@H](C(=O)O[C@H](C#N)c2cccc(Oc3ccccc3)c2)[C@@H]1/C=C(\Cl)C(F)(F)F`: the outcome was inactive.
On the same count and under the same terms, for `CCCCCCCCCCCCN(C)C` the value was “inactive”.
For the compound `OCCCCO`, the outcome was inactive.
As to `Nc1ccc(N)cc1`, the outcome was inactive.
Turning to `COCC(=O)N(c1c(C)cccc1C)[C@H](C)C(=O)OC`, the outcome was inactive.
For the compound `CCOP(=S)(OCC)OP(=S)(OCC)OCC`, the result was inactive.
In the case of `Clc1cccc(Cl)c1`, the result was inactive.
As to `OC(Cc1ccccc1Cl)(Cn1cncn1)C1(Cl)CC1` (stereo not given), the result was inactive.
Take `Clc1cccc(Cl)c1Cl`: the result was inactive.
On to `NC(=O)CCl`, for which the result was inactive.
With `O=C(N[C@H]1CN2CCC1CC2)c1ccc2c(c1)OCCO2`, the outcome was inactive.
Regarding `c1ccc(-c2cccc(-c3ccccc3)c2)cc1`, the AC50 is 29.5 µM (active).
As to `Cc1c([N+](=O)[O-])c(C)c([N+](=O)[O-])c(C(C)(C)C)c1[N+](=O)[O-]`, the outcome was inactive.
Still for that read-out and setting: in the case of `CCCCN(CCCC)C(=S)[S-].CCCCN(CCCC)C(=S)[S-].[Ni+2]` it was “inactive”.
With `O=C(CCl)NCO`, the outcome was inactive.
For the compound `Cc1cc(Cl)ccc1N`, the outcome was inactive.
Consider `Oc1cc(Cl)c(Cl)cc1Cl`, for which the AC50 was 30.2 µM (active).
As for `CCOC(=O)CCN(SN(C)C(=O)Oc1cccc2c1OC(C)(C)C2)C(C)C`, the outcome was inactive.
Regarding `CCCCOC(=O)COC(=O)c1ccccc1C(=O)OCCCC`, the result was inactive.
As to `N#CCCC(Br)(C#N)CBr` (stereo not given), the AC50 was 11 µM (active).
